From PubChem BioAssay (NCATS)
Records with an inconclusive call do not appear. Where a call stands in place of a potency, no number is given. Active and inactive are the calls of the source. Calls follow the shape of the dose curve; as a rule, active = well fitted curve in the direction sought with a large enough effect; inconclusive = small, poorly fitted or top-dose-only effect, or another doubt; inactive = no such curve, though single readings can be large; an effect the other way counts as inactive or inconclusive.

assay: Quantitative highthroughput screen to assess conditional lethalithy of P12 Ichikawa cells grown in RPMI1640 with untreated serum (RPMI+s) (AID 1963881); details: ATP luminescence, 48 h; Potency: viability; series mostly up to 45.8 µM
Method in brief: (§1)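 Each medium arm—HPLM with 10% dialyzed FBS, or RPMI1640 with 5 mM glucose and 10% untreated or dialyzed FBS—was screened against an 11-point, 3-fold compound titration for 48 h at 37 °C, with CellTiter-Glo luminescence as endpoint.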
Also: nearly all actives have a fitted effect of over 35% in size.
Potency is read from the fitted curve at half-maximal effect.

Structure (SMILES) | Potency
COc1cccc(N(C)C(=S)Oc2ccc3c(c2)CCCC3)n1 | inactive
Fc1ccc(C(c2ccc(F)cc2)N2CCN(CC=Cc3ccccc3)CC2)cc1 | inactive
Cc1nn(C)c2c1C(c1ccc(C(F)(F)F)cc1)C(C#N)=C(N)O2 (centres undefined) | inactive
CCCCCCCCCCCCCCCC(=O)OC[C@@H](NC(=O)C(Cl)Cl)[C@H](O)c1ccc([N+](=O)[O-])cc1 | inactive
COc1cc(C=CC(=O)CC(=O)C=Cc2ccc(O)c(OC)c2)ccc1O | 34000 nM (active)
Cc1c(-c2cccc3c(CCCOc4cccc5ccccc45)c(C(=O)O)n(Cc4cccnc4)c23)c(COc2ccc(N3CCN([S+](=O)([O-])N(C)C)CC3)cc2)nn1C | inactive
C[C@]12C=CC(=O)N[C@@H]1CC[C@H]1[C@H]3CC[C@@H](C(=O)Nc4cc(C(F)(F)F)ccc4C(F)(F)F)[C@@]3(C)CC[C@@H]12 | inactive
CCC=CC[C@H]1C(=O)CC[C@@H]1CC(=O)OC | inactive
CS[C@H]1SC[C@@H]2C(=O)N(C)[C@H](C(C)C)C(=O)OC[C@H](NC(=O)c3cnc4ccccc4n3)C(=O)N[C@H](C)C(=O)N(C)[C@@H]1C(=O)N(C)[C@H](C(C)C)C(=O)OC[C@H](NC(=O)c1cnc3ccccc3n1)C(=O)N[C@H](C)C(=O)N2C | 14.8 nM (active)
O=C(C=CC#Cc1cccc(NS(=O)(=O)c2ccccc2)c1)NO | 2090 nM (active)
O=C(C=Cc1c(C(=O)O)[nH]c2cc(Cl)cc(Cl)c12)Nc1ccccc1 | inactive
CCC(=O)OCC(=O)[C@@]1(OC(=O)CC)[C@@H](C)C[C@@H]2[C@H]3CCC4=CC(=O)C=C[C@]4(C)[C@@]3(F)[C@@H](O)C[C@@]21C | 4690 nM (active)
CCN(CC)CCNC(=O)c1c(C)[nH]c(C=C2C(=O)Nc3ccc(F)cc32)c1C | 481 nM (active)
CCC(=C(CC)c1ccc(O)cc1)c1ccc(O)cc1 | inactive
CC(C)c1onc(-c2c(Cl)cccc2Cl)c1COc1ccc(C=Cc2cccc(C(=O)O)c2)c(Cl)c1 | inactive
O=C(NNC(=O)c1ccc(CNS(=O)(=O)c2ccc(F)c(Cl)c2)cc1)c1ccccc1 | inactive
CNC[C@@H](O)[C@@H](O)[C@H](O)[C@H](O)CO | inactive
CC(C=CC1=C(C)CCCC1(C)C)=CC=CC(C)=CC(=O)O | inactive
C[C@H](CCC(=O)O)[C@H]1CC[C@H]2[C@H]3[C@@H](CC[C@]12C)[C@@]1(C)CC[C@@H](O)C[C@H]1C[C@@H]3O | inactive
CCCCCCCc1ccc(CCc2cccc(O)c2C(=O)O)cc1 | inactive
Cc1cccc(C#Cc2ccccc2)n1 | inactive
C[C@H]1[C@H](NC(=O)C(=NOC(C)(C)C(=O)O)c2csc(N)n2)C(=O)N1S(=O)(=O)O | inactive
CC[C@]1(O)C[C@@H]2CN(CCc3c([nH]c4ccccc34)[C@@](C(=O)OC)(c3cc4c(cc3OC)N(C=O)[C@@H]3C45CCN4CC=C[C@](CC)([C@H]45)[C@@H](OC(C)=O)[C@]3(O)C(=O)OC)C2)C1 (some centres undefined) | inactive
COC(=O)N[C@H](C(=O)N1CCC[C@@H]1c1ncc(-c2ccc(-c3ccc(-c4cnc([C@@H]5CCCN5C(=O)[C@@H](NC(=O)OC)C(C)C)[nH]4)cc3)cc2)[nH]1)C(C)C | inactive
CC(C)=CCCC(C)=CCCC(C)=CCCC(C)=CCCC(C)=CCCC(C)=CCCC(C)=CCCC(C)=CCCC(C)=CCO | inactive
OCC(O)C(O)C(O)CO (centres undefined) | inactive
C[C@@H]1CC=CC=CC=CC=C[C@@H](O[C@@H]2O[C@H](C)[C@@H](O)[C@H](N)[C@H]2O)C[C@@H]2O[C@](O)(C[C@@H](O)C[C@@H]3O[C@@H]3C=CC(=O)O1)C[C@H](O)[C@@H]2C(=O)O | inactive

assay: Quantitative highthroughput screen to assess conditional lethalithy of SEM cells grown in Human Plasma-Like Medium with dialyzed fetal bovine serum (HPLM+ds) (AID 1963882); details: SEM B-ALL cells in HPLM+ds, CellTiter-Glo viability, 48 h; series mostly up to 45.8 µM
Method in brief: as §1

Structure (SMILES) | Potency
COc1cccc(N(C)C(=S)Oc2ccc3c(c2)CCCC3)n1 | inactive
Fc1ccc(C(c2ccc(F)cc2)N2CCN(CC=Cc3ccccc3)CC2)cc1 | inactive
CCCCCCCCCCCCCCCC(=O)OC[C@@H](NC(=O)C(Cl)Cl)[C@H](O)c1ccc([N+](=O)[O-])cc1 | inactive
COc1cc(C=CC(=O)CC(=O)C=Cc2ccc(O)c(OC)c2)ccc1O | 19100 nM (active)
C[C@]12C=CC(=O)N[C@@H]1CC[C@H]1[C@H]3CC[C@@H](C(=O)Nc4cc(C(F)(F)F)ccc4C(F)(F)F)[C@@]3(C)CC[C@@H]12 | inactive
CS[C@H]1SC[C@@H]2C(=O)N(C)[C@H](C(C)C)C(=O)OC[C@H](NC(=O)c3cnc4ccccc4n3)C(=O)N[C@H](C)C(=O)N(C)[C@@H]1C(=O)N(C)[C@H](C(C)C)C(=O)OC[C@H](NC(=O)c1cnc3ccccc3n1)C(=O)N[C@H](C)C(=O)N2C | 3.7 nM (active)
O=C(C=CC#Cc1cccc(NS(=O)(=O)c2ccccc2)c1)NO | 2640 nM (active)
CCC(=C(CC)c1ccc(O)cc1)c1ccc(O)cc1 | inactive
CC(C)c1onc(-c2c(Cl)cccc2Cl)c1COc1ccc(C=Cc2cccc(C(=O)O)c2)c(Cl)c1 | inactive
O=C(NNC(=O)c1ccc(CNS(=O)(=O)c2ccc(F)c(Cl)c2)cc1)c1ccccc1 | inactive
CC(C=CC1=C(C)CCCC1(C)C)=CC=CC(C)=CC(=O)O | inactive
C[C@H](CCC(=O)O)[C@H]1CC[C@H]2[C@H]3[C@@H](CC[C@]12C)[C@@]1(C)CC[C@@H](O)C[C@H]1C[C@@H]3O | inactive
Cc1cccc(C#Cc2ccccc2)n1 | inactive
C[C@H]1[C@H](NC(=O)C(=NOC(C)(C)C(=O)O)c2csc(N)n2)C(=O)N1S(=O)(=O)O | inactive
COC(=O)N[C@H](C(=O)N1CCC[C@@H]1c1ncc(-c2ccc(-c3ccc(-c4cnc([C@@H]5CCCN5C(=O)[C@@H](NC(=O)OC)C(C)C)[nH]4)cc3)cc2)[nH]1)C(C)C | inactive
CC(C)=CCCC(C)=CCCC(C)=CCCC(C)=CCCC(C)=CCCC(C)=CCCC(C)=CCCC(C)=CCCC(C)=CCO | inactive
C[C@@H]1CC=CC=CC=CC=C[C@@H](O[C@@H]2O[C@H](C)[C@@H](O)[C@H](N)[C@H]2O)C[C@@H]2O[C@](O)(C[C@@H](O)C[C@@H]3O[C@@H]3C=CC(=O)O1)C[C@H](O)[C@@H]2C(=O)O | inactive
